A selection: hits, their analogues and other compounds. The true share with any hit is near 9.5%.
NS1 inh = qHTS Assay for Inhibitors of Influenza NS1 Protein Function; Potency, µM (highest dose often 46.1 µM), for inactives: at the highest dose activity, positive = more growth; 0.4% of 270,000 active; AID 2326, 2010; note: actives are rising curves; nearly all actives have a fitted effect of over 50% in size
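Read-out: OD600 growth recovery of NS1-expressing budding yeast. Cells grown overnight at 30C in -URA glucose medium, washed, resuspended and diluted 1:100 in 2% galactose assay medium, pH 6.0. Same strain lacking NS1 served as positive control.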
Pf growth 96h = Primary qHTS for delayed death inhibitors of the malarial parasite plastid, 96 hour incubation; P. falciparum luciferase reporter growth, 96 h; Potency, µM (series often up to 28.7 µM), inactives show at the highest dose activity change, negative = inhibition, actives largely listed as inhibitors; 6.9% of 320,000 active; AID 504834, 2011; active = well fitted inhibition curve with a large enough effect; inconclusive = small, poorly fitted or top-dose-only effect, or another doubt; inactive = no such curve, though single readings can be large or run the other way; note: % is set by controls: 0 for no effect and ±100 for the full control effect
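P. falciparum expressing integrated firefly luciferase grown in erythrocytes (2% hematocrit, 0.05% parasitemia final) with compounds for 96 hours at 37 C, 5% CO2. Growth inhibition read as loss of luminescence after adding luciferase detection reagent.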
RE007 growth inh = qHTS Assay for Inhibitors of the HIV-1 protein Vpr; Potency, µM (doses to about 92.2 µM), without a hit: top-dose activity change, negative = less growth, most hits filed as inhibitors; S. pombe RE007 Vpr strain, BacTiter-Glo ATP luminescence, 24 h; 0.21% of 360,000 active; AID 651644, 2012; active = well fitted falling curve with a large enough effect; inconclusive = small, poorly fitted or top-dose-only effect; inactive = no such curve, though single readings can be large or run the other way; note: % is set by controls: 0 for no effect and ±100 for the full control effect; nearly all actives have a fitted effect of over 50% in size
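Fission yeast strain RE007, carrying one chromosomally integrated HIV-1 vpr copy, was seeded at OD 0.01 in PMG+AL medium with 23 nL pinned compound. After 24 h at 30 °C and 99% humidity, viability was read by BacTiter-Glo luminescence.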
Pf growth 48h = Primary qHTS for delayed death inhibitors of the malarial parasite plastid, 48 hour incubation; P. falciparum luciferase growth in erythrocytes, 48 h; Potency, µM (doses to about 28.7 µM), without a hit: at the top dose activity change, negative = inhibition, usual class: inhibitors; 5.9% of 310,000 active; AID 504832, 2011; active = well fitted inhibition curve with a large enough effect; inconclusive = small, poorly fitted or top-dose-only effect, or another doubt; inactive = no such curve, though single readings can be large or run the other way; note: % is set by controls: 0 for no effect and ±100 for the full control effect
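Growth was read as firefly luciferase luminescence after a 48 h, 37 C, 5% CO2 exposure of compounds to reporter-bearing P. falciparum cultures (0.1% parasitemia, 2% hematocrit final) in Albumax-supplemented RPMI 1640.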
SARS PLpro yeast = qHTS of Yeast-based Assay for SARS-CoV PLP; 0.19% of 330,000 active; Potency, µM (doses to about 32.9 µM), for inactives: top-dose activity, positive = growth rescue, most hits filed as activators; S. cerevisiae expressing SARS-CoV PLpro, growth rescue; note: 0% is about no effect; nearly all actives have a fitted effect of over 55% in size
* = called active by the depositor; ? = inconclusive; nt = no result shown; [ ] = remark or other dose. Unless noted, calls come from the whole dose curve. Potency is the fitted concentration of half-maximal effect.

SMILES	NS1 inh	Pf growth 96h	RE007 growth inh	Pf growth 48h	SARS PLpro yeast
Cc1ccccc1NC(=O)Cc1nc(COC(=O)c2cccc(O)c2)cs1	nt	-48%	30%	?	1%
CCOC(=O)c1sc(NC(=O)Nc2ccc(Cl)cc2)cc1C	-32%	?	24%	4.1µM*	-31%
Cc1cc(C)cc(NC(=O)c2cccn2-c2ncc(C(F)(F)F)cc2Cl)c1	-10%	13µM*	-3%	?	-11%
COc1ccc(N2CCN(c3ncnc4c3nnn4Cc3ccccc3Cl)CC2)cc1	24%	5.2µM*	6%	3%	2%
O=C1c2ccccc2-c2ccc(N=[N+]([O-])c3ccc4c(c3)C(=O)c3ccccc3-4)cc21	-3%	nt	nt	nt	nt
CCOc1ccc(CN2CCN(CC(O)Cn3c4ccccc4c4ccccc43)CC2)cc1 (configuration not stated)	-44%	?	-9%	2.1µM*	-11%
COC(=O)C1=C(c2ccc(F)cc2OCc2ccccc2)C[C@@H]2CC[C@H]1N2C(=O)N1CCC(C)CC1	nt	?	28%	7.4µM*	-3%
C[n+]1c(/C=C\c2ccc(O)c3ncccc23)[se]c2ccccc21	2%	nt	nt	nt	nt
Cc1cc(C(=O)CN2CCN(CC(=O)Nc3cccc(F)c3)CC2)c(C)n1C1CC1	nt	0%	?	?	3%
COc1cccc(NC(=O)CN(C)C(=O)c2c(C)nn(CC(C)C)c2Cl)c1	nt	?	-6%	-26%	5%
CC1CCc2c(nc3nc[nH]n3c2=O)C1 (configuration not stated)	6%	1.2µM*	7%	nt	7%
CC(OC(=O)CCc1cc(C(C)(C)C)c(O)c(C(C)(C)C)c1)C(=O)NC1CC1 (configuration not stated)	nt	0.66µM*	-16%	0.47µM*	-3%
Cc1ccc(NC(=O)c2ccc(-c3nn(C)c(=O)c4ccccc34)cc2)c(C)c1	-2%	6.6µM*	-25%[3.69 µM]	nt	-8%
CCN(CC)C[C@@H](O)c1ccc2ccc3ccccc3c2c1	-7%	nt	nt	nt	nt
COC(=O)C1=C(c2ccccc2OCc2ccccc2)C[C@@H]2CC[C@H]1N2C(=O)NCc1ccc(F)cc1	nt	?	3%	9.3µM*	3%
CS(=O)(=O)c1nc(S(=O)(=O)c2ccc(Cl)cc2)c(NCCCN2CCCC2=O)s1	-7%	-5%	-7%	-9%	1%
O=C(NCc1ccccc1)N1CCC(CO)(Cc2cccc(F)c2)CC1	-4%	5%	6%	1%	-1%
N#Cc1ccc(C23CC4(C2)[C@H](CN(CC2CCCCC2)[C@@H]4c2ccccc2)C3c2ccccc2)cc1 (some centres not stated)	3%	12µM*	-14%	?	-4%
CN1CCN(CC(O)Cn2c3ccccc3c3ccccc32)CC1 (configuration not stated)	3%	-2%	3%	?	0%
c1ccc(Nc2ccc(Nc3ccccc3)cc2)cc1	nt	?	-17%	-15%	-6%
CN1C(=O)/C(=C\c2ccccc2F)Sc2ccc(C(=O)NC3CCN(Cc4ccccc4)CC3)cc21	16%	?	-12%	1.7µM*	-2%
COc1cc2c(cc1O)CC1c3c(cc(O)c(OC)c3-2)CCN1C (configuration not stated)	7%	-23%	-6%	?	-2%
CC1CCN(c2c(NCC3CCC(C(=O)NCCC4=CCCCC4)CC3)c(=O)c2=O)CC1 (configuration not stated)	-8%	?	-13%	7.4µM*	-1%
O=C1Nc2cc(C(=O)N3CCOCC3)ccc2SC1N1CCOCC1 (configuration not stated)	-1%	?	1%	17%	-18%
Cc1cc(C)nc(SCc2nnc(SCC#N)n2-c2cccc(Cl)c2)n1	-8%	?	2%	7.4µM*	0%
SMILES	NS1 inh	Pf growth 96h	RE007 growth inh	Pf growth 48h	SARS PLpro yeast
Cc1ccc(-n2c(SCC(=O)O)nc3sc4c(c3c2=O)CCCC4)cc1	3%	2.9µM*	16%	11%	0%
COc1ccc(CN2CCCC(C(=O)c3cccc(OC(C)C)c3)C2)cc1Cn1cccn1 (configuration not stated)	0%	-30%	1%	9.3µM*	1%
CC(c1ccccc1)C(Cc1nc2ccccc2[nH]1)c1nc2ccccc2[nH]1 (configuration not stated)	nt	-17%	nt	7.4µM*	0%
CCNS(=O)(=O)c1ccc(CCC(=O)Nc2ccc3c(c2)OCCO3)cc1	7%	?	5%	9.3µM*	2%
CCOc1ccc(OCc2ccc(C(=O)Nc3cccnc3)o2)cc1	-44%	9.3µM*	10%	12µM*	1%
Cc1cc(-c2nnc(-c3ccccc3)c(-c3ccccc3)n2)c(C)o1	4%	?	0%	13µM*	-3%
C=CCn1c(SCC(=O)Nc2cccc(S(N)(=O)=O)c2)nc2sc(C)c(C)c2c1=O	nt	nt	-30%	nt	5%
COc1cccc(CC(=O)OCC(=O)N(C)CC(=O)Nc2ccc(F)cc2)c1	nt	73%	3%	26%	-1%
CCCCC(=O)Nc1ccc(NC(=O)c2ccc([N+](=O)[O-])cc2)cc1OC	0%	?	nt	27%	7%
O=S(=O)(c1ccc(Cl)cc1)c1cnc2ccccc2n1	nt	10µM*	-4%	?	0%
CCOc1cc(CNCCc2c[nH]c3ccccc23)cc(Cl)c1OC	-11%	6.6µM*	-4%	?	-2%
CC(C)OP(=O)(c1ccc(N(C)C)cc1)C(Nc1ccccc1)c1ccccc1 (configuration not stated)	-4%	?	0%	8.3µM*	-1%
COc1ccc(NC(=O)Cc2c(F)cccc2Cl)c(OC)c1	4%	-15%	3%	10%	-5%
COc1ccc(C(CNC(=O)c2ccc(OCc3ccccc3)cc2)N2CCOCC2)cc1 (configuration not stated)	nt	?	-4%	?	-3%
COc1cc(/C=C(\C#N)C(=O)NC(C)C)ccc1OCc1ccc(C(=O)O)cc1	5%	-23%	6%	-1%	0%
COc1ccc(C2C(C(C)=O)=C(C)Nc3ncnn32)cc1[N+](=O)[O-] (configuration not stated)	2%	4.1µM*	13%	-21%[0.00184 µM]	1%
NC(=O)C1CCN(Cc2nc3cc(C(F)(F)F)ccc3c(=O)[nH]2)CC1	0%	0%	1%	12%	-1%
COc1ccc(NS(=O)(=O)c2cc(NC(=O)c3ccc(=O)[nH]c3)ccc2C)cc1	nt	-16%	1%	14%	1%
CCOC(=O)CCC(=O)Nc1ccc(S(=O)(=O)N2CCCCC2)cc1	0%	5.2µM*	-2%	-3%	0%
COCCn1nnnc1CN1CCC(Cc2ccccc2)CC1	-1%	2.6µM*	11%	-15%	9%
Oc1ccc(Cl)cc1N=Cc1sc2ccccc2c1Cl	nt	2.3µM*	-26%	?	-11%
CN1C(=O)/C(=C/c2ccc(-c3ccccc3[N+](=O)[O-])o2)SC1=Nc1ccc(Cl)c(C(=O)O)c1	?	?	-16%	5%	4%
O=C(Nc1cc(C(F)(F)F)ccc1-n1cncn1)c1ccc([N+](=O)[O-])o1	nt	?	-17%	?	-39%
Cc1c(O)c(CN2CCCC2)cc2c3c(c(=O)oc12)CCC3	11%	?	-4%	3.3µM*	-12%
CCc1ccc(C(O)(C(C)C)C(CN2CCOCC2)c2ccccc2)cc1 (configuration not stated)	-8%	-1%	-9%	5.2µM*	-6%
